Results taken from PubChem BioAssay (NCI).
The panel holds about 83,000 compounds, 20% with a hit somewhere; the sample as a whole holds those more often.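 Assay: single dose, 48 h. Readout: percent growth (0 = no net growth; negative = cell death). Active: <10.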 A number with no mark means an inactive call. Active and inactive are the calls of the source.

Key:
Assay in all cases: NCI-60 one-dose screen, 48 h (100 = growth as untreated, 0 = no growth, -100 = all killed)
SK-MEL-2 melanoma = settings: 10 µM unless noted
SN12C renal = settings: 10 µM unless noted
TK-10 renal = settings: 10 µM unless noted
ACHN renal = settings: 10 µM unless noted
CAKI-1 renal = settings: 10 µM unless noted
A498 renal = settings: 10 µM unless noted
CCRF-CEM leukemia = settings: 10 µM unless noted
MOLT-4 leukemia = settings: 10 µM unless noted
SR leukemia = settings: 10 µM unless noted
RPMI-8226 leukemia = settings: 10 µM
OVCAR-5 ovarian = settings: 10 µM unless noted
OVCAR-4 ovarian = settings: 10 µM unless noted
SK-OV-3 ovarian = settings: 10 µM
IGROV1 ovarian = settings: 10 µM unless noted
OVCAR-3 ovarian = settings: 10 µM unless noted
HS 578T breast = settings: 10 µM unless noted
NCI/ADR-RES ovarian = settings: 10 µM unless noted
OVCAR-8 ovarian = settings: 10 µM unless noted
EKVX NSCLC = settings: 10 µM unless noted
UO-31 renal = settings: 10 µM unless noted

Row | Structure (SMILES) | growth (SK-MEL-2 melanoma) | growth (SN12C renal) | growth (TK-10 renal) [%] | growth (ACHN renal) | growth (CAKI-1 renal) | growth (A498 renal) | growth (CCRF-CEM leukemia) | growth (MOLT-4 leukemia) | growth (SR leukemia) | growth (RPMI-8226 leukemia) | growth (OVCAR-5 ovarian) | growth (OVCAR-4 ovarian) | growth (SK-OV-3 ovarian) | growth (IGROV1 ovarian) | growth (OVCAR-3 ovarian) | growth (HS 578T breast) | growth (NCI/ADR-RES ovarian) | growth (OVCAR-8 ovarian) | growth (EKVX NSCLC) [%] | growth (UO-31 renal) [%]
1 | COc1ccc(-n2ncc3c2ccc2cc(S(=O)(=O)c4ccccc4)c(=O)n(C)c23)cc1 | 96.3% | 101% | 86.3 | 75.4% | 89.3% | 70.5% | 96.6% | 103% | 86.1% | 85.4% | 98.4% | 6.65% (active) | 83.5% | 109% | 91.1% | 49.5% | 77.3% |  |  | 
2 | C=CC(=O)N1CC2(CCC(n3nc(-c4ccc(Oc5ccccc5)cc4)c4c(N)ncnc43)CC2)C1 | -89.7% (active) | -10.7% (active) |  | -83.6% (active) | -75.1% (active) | -93.2% (active) | -6.08% (active) | -28.2% (active) | -23.2% (active) | -56% (active) | -0.902% (active) | -10.7% (active) | -24.6% (active) | -51.2% (active) | -36.6% (active) | -35.5% (active) | -9.16% (active) |  |  | 
3 | Cc1nc2cc(Nc3nc(Cl)nc(Nc4ccc(F)cc4)n3)ccc2n1Cc1ccccc1 | 111% | 77.9% | 58.5 | 36.2% | 87.7% | 69.3% | 78.5% |  | 57.5% | 15.3% | 86.3% | 85.8% | 95.9% | 83% | 94.2% | 79.5% | 95.6% | 81.5% |  | 
4 | C=C1CC[C@@H]2[C@@](C)(CCC[C@]2(C)C(=O)O)[C@@H]1CC[C@H](CO)CCO |  | 103% | 99.4 | 106% | 101% | 107% | 102% | 88.2% |  | 113% | 108% | 99% | 102% | 99% | 76.4% | 107% | 104% | 104% | 108 | 79.5
5 | Clc1ccc2c(N3CCN(c4ccnc(NC5CCCCC5)n4)CC3)ccnc2c1 | 72.9% |  | 61.1 | 45.5% | 57.8% | -40.7% (active) | 8.39% (active) | -3.75% (active) | -36% (active) | 2.01% (active) | 80.8% | 42.3% | 62.7% |  |  | 67.7% |  | 56.6% |  | 22.4
6 | CN1CCn2c(c(Sc3ccc(C(=O)NO)cc3)c3ccccc32)C1=O | -43.3% (active) | -3% (active) |  | 36.6% | 50.5% | 4.23% (active) | -6.26% (active) | 1.98% (active) |  | -19.9% (active) | 24.3% | 14% | 57.4% | -44.1% (active) | -32.5% (active) | 49.3% | 64.1% | -46.5% (active) |  | 59
7 | Cc1ccc(-c2c3c(N)c4c(nc3nc3c2c(C)nn3-c2ccccc2)CCCC4)cc1 | 96% | 99.8% | 102 | 97.7% | 93.2% | 92.2% | 82.7% | 92.6% | -4.06% (active) | 94.1% | 101% | 96% | 99.9% | 98.6% | 116% | 105% | 106% | 98.1% |  | 
8 | OC[C@@H](O)[C@@H](O)CO |  | 99.6% | 111 | 103% | 93.9% | 101% | 100% | 94.8% | 81.7% | 118% | 102% | 101% | 116% | 109% | 106% | 104% | 99.6% | 105% | 107 | 80.5
9 | NC(=S)N/N=C1\c2ccccc2-c2c(F)c(F)c(F)c(F)c21 |  | 70.6% | 116 | 65.7% | 78.3% | 105% | -28.1% (active) | -18% (active) | 2.57% (active) | 67.1% | 108% | 56.5% | 98.8% | 20.8% | 61.6% | 107% | 10.2% | 39.6% | 87.3 | 68.9
10 | CCC12CCC3c4ccc(O)cc4CCC3C1CC(O)C2O (stereo not given) |  | 82.5% | 85.3 | 103% | 59.4% | 67.1% | 85.4% | 69.4% | 19.3% | 89% | 103% | 82.7% | 98.7% | 82.8% |  | 76.8% | 47.1% | 91.5% | 83.7 | 65.9
11 | Cc1ccc(S(=O)(=O)N2CCc3ccc(O)c4c3C2Cc2cc(Cl)ccc2-4)cc1 (stereo not given) |  | 91.9% | 69.1 | 57.1% | 56.1% | 47.5% | 94% | 74.4% | 18.9% | 93.8% | 99% | 70.3% | 70% | 57.6% | -3.87% (active) | 62.8% | 42.6% | 75.4% | 99.6 | 48.8
12 | Cc1ccc(S(=O)(=O)N(c2ccc(Cl)cc2)c2ccc(Br)cc2C(=O)O)cc1 | 107% | 99.4% |  | 105% | 102% | 111% | 102% |  | 104% | 108% | 101% | 116% | 112% | 109% | 120% | 102% | 115% | 101% |  | 91.4
13 | COc1cccc(OC)c1OC(=O)c1ccccc1 |  | 91.2% | 114 | 107% | 88.4% | 85.6% | 92.7% | 107% | 91.7% | 96.1% | 107% | 97.4% | 106% | 116% | 123% | 96.6% | 105% | 106% | 95.8 | 77.5
14 | COC(=O)c1ccc(C(=O)Nc2ccccc2N)cc1 | 63% | 62.9% |  | 88.6% |  | 80.5% | 4.59% (active) | 30.4% | 67.1% | 12.6% | 53.4% | 96.2% | 92.6% | 74.7% | 87.5% | 75% | 53.1% | 56.9% |  | 36.7
15 | Cn1c2ccc(Cl)cc2c2nn(C(=O)c3ccccc3)c(=O)nc21 | 100% | 103% |  | 95.2% |  | 112% | 96% | 99% | 93% | 106% | 99.5% | 114% | 114% | 110% |  | 104% | 106% | 101% |  | 71.9
16 | c1ccc2c(c1)oc1cc3c(cc12)nnc1cccn13 |  | 103% | 122 | 99.8% | 91.1% | 111% | 109% | 108% | 94.6% |  | 116% | 107% | 108% | 87.4% | 107% | 108% | 111% | 102% | 80.9 | 64.9
